Source: PubChem BioAssay (several laboratories)
Compounds with a hit are over-represented: about 4.2% of the library has one in this group of screens.
Mtb FBA inh: Mtb FBA enzyme inhibitors, primary screen, biochemical, fluorescence, strain H37Rv. 2.3% of 360,000 active. inhibition, % at 1 µM. Fructose-bisphosphate aldolase (Mycobacterium tuberculosis (strain ATCC 25618 / H37Rv)), …. purified M. tuberculosis FBA, fluorescence read-out
GDH-TPI counter-1: GDH-TPI coupling enzyme inhibitors, primary screen, artefact control for M. tuberculosis FBA inhibitor project, biochemical, absorbance, full deck. GDH-TPI coupled enzyme counterscreen, NADH absorbance. inhibition, % at 4.8 µM. 1.2% of 360,000 active; in the data active = inhibition above about 30%
BJeLR viability: MLPCN primary cell-based screen for lethality selective to Ras in HRASV12 cells; 0.17% of 300,000 active; AID 1554, 2009; inhibition, % (no concentration beside the values); BJeLR (HRASV12) viability, CellTiter-Glo ATP luminescence, 48 h; in the data active = inhibition above about 50%
RecA intein inh: Mtb RecA intein splicing inhibitors, primary screen, biochemical, fluorescence, HTS | cell-free RecA intein splicing | inhibition, % (concentration not given with the values) | 0.75% of 290,000 active; in the data active = inhibition above about 30%
Target sequence (P9WHJ3 whole entry, looked up): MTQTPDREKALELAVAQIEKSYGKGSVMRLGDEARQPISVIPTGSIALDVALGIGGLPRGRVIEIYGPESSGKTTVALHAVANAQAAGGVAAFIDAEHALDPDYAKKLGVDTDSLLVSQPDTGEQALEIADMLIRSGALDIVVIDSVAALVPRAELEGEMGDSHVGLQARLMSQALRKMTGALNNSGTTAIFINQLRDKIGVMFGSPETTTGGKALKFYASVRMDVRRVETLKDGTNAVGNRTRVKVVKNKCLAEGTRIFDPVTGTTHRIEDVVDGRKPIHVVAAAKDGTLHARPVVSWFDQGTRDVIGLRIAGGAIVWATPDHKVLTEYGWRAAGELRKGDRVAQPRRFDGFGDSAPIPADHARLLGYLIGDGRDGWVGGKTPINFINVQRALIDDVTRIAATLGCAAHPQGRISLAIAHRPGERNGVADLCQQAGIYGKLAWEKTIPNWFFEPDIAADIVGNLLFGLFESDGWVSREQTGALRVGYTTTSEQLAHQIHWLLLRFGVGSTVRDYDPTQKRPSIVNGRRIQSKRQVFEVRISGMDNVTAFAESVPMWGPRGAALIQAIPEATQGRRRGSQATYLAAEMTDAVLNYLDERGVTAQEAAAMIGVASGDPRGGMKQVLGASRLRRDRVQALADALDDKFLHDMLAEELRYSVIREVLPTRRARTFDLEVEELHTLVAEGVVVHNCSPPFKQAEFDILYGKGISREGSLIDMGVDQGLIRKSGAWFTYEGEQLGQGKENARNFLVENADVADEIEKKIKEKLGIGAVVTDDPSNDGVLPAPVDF
PrPC TRFRET: inhibitors of human cell surface prion protein PrPC, primary screen, cell-based, TR-FRET. TR-FRET read-out. inhibition, % at 13.8 µM. 0.43% of 370,000 active; in the data active = inhibition above about 24%
Mtb FBA inh conf: M. tuberculosis aldolase blockers, biochemical, fluorescence, strain H37Rv, confirmation | shares compounds with Mtb FBA inh | purified M. tuberculosis FBA, fluorescence read-out | AID 651616, 2012 | 78% of 5,600 active | inhibition, % at 1 µM
GDH-TPI counter-2: GDH-TPI coupling enzyme inhibitors, artefact control for M. tuberculosis FBA inhibitor project, biochemical, fluorescence, high throughput | shares compounds with Mtb FBA inh | GDH-TPI coupled enzyme counterscreen | inhibition, % at 1 µM | 81% of 5,600 active | AID 652141, 2013; in the data active = inhibition above about 10%
Of the large screens only hits and unclear results are named; the others gave an inactive call (follow-up assays come after a bar, where shown). Cut-off read from the data, not from the text of the source, unless noted: active = inhibition above about 27%; inactive = the rest.

Cc1ccccc1N(C(=O)c1snc(C(N)=O)c1N)C(C)C(=O)NC1CCCCC1 (stereo unspecified)	Mtb FBA inh 32 | Mtb FBA inh conf 54 | GDH-TPI counter-2 37
O=C(OCC#CCSc1nnc(-c2cccc3ccccc23)o1)c1ccc(F)nc1	none (no result: Mtb FBA inh, GDH-TPI counter-1, BJeLR viability, RecA intein inh)
Cc1ccc2[nH]ccc(=O)c2c1	Mtb FBA inh 30 | Mtb FBA inh conf 52 | GDH-TPI counter-2 39
COc1cc2ccc(=O)oc2c2ccoc12	Mtb FBA inh 34.8 | Mtb FBA inh conf active | GDH-TPI counter-2 154.7
O=C1Nc2ccccc2O/C1=C\c1ccccc1	Mtb FBA inh 30 | Mtb FBA inh conf 160 | GDH-TPI counter-2 102
NC(=N\N=Cc1ccccc1)/C(N)=N/N=Cc1ccccc1	none (no result: BJeLR viability, RecA intein inh)
CC1COCC(C)N1S(=O)(=O)c1ccc2c(c1)CCN2C(=O)C1CCC1 (stereo unspecified)	none (no result: Mtb FBA inh, GDH-TPI counter-1, BJeLR viability, RecA intein inh)
CC(C)(C)C1CCC(=NNC(=O)c2cc3c(s2)CCCC3)CC1 (stereo unspecified)	none
CCNC(=S)Nc1cccc(NC(=O)c2ccccc2O)c1	Mtb FBA inh 36.5 | Mtb FBA inh conf inactive | GDH-TPI counter-2 inactive
COC(=O)c1ccc2cc(C)cc(C)c2n1	Mtb FBA inh 58.8 (no result: GDH-TPI counter-1, BJeLR viability, RecA intein inh) | Mtb FBA inh conf inactive | GDH-TPI counter-2 14.7
COc1ccc(S(=O)(=O)N2CCOC23CCN(C(=O)c2c(F)cccc2Cl)CC3)cc1	none
CCOC(=O)c1cnc2ccc(C)cn2c1=O	Mtb FBA inh 64.8 (no result: RecA intein inh) | Mtb FBA inh conf inactive | GDH-TPI counter-2 inactive
Clc1ccc(-c2ccnc(-n3cccc3)n2)s1	Mtb FBA inh 45 | Mtb FBA inh conf active | GDH-TPI counter-2 157
COc1ccc(-n2c(SCC(=O)N3CCCC3)nnc2-c2ccncc2)cc1	none (no result: Mtb FBA inh, GDH-TPI counter-1, BJeLR viability, RecA intein inh)
CN(C)c1ccc(NC(=O)Cc2ccccc2)c2ccccc12	Mtb FBA inh 29 | Mtb FBA inh conf 39 | GDH-TPI counter-2 34
COc1cc(NC(=O)c2ccccc2Cl)c2ncccc2c1	none
COCc1nnc(NC(=O)c2ccccc2Oc2ccccc2)s1	Mtb FBA inh 73 | Mtb FBA inh conf 158 | GDH-TPI counter-2 119
Cc1cc2n(n1)C(c1ccco1)Nc1ccccc1-2 (stereo unspecified)	none
COc1cc(C)ccc1C(=O)N1CCC(Oc2cccnc2)CC1	none (no result: Mtb FBA inh, GDH-TPI counter-1, BJeLR viability, RecA intein inh)
COc1ccc(-n2nc3cc(C)c(NC(=O)CC(C)C)cc3n2)cc1	none (no result: Mtb FBA inh, GDH-TPI counter-1, PrPC TRFRET)
CC(C)(C)c1[nH]nc2c1C(c1cccnc1)C(C#N)=C(N)O2 (stereo unspecified)	none
O=C(NCc1ccccn1)c1ccc2c(c1)N(Cc1ccccc1)CCS2	Mtb FBA inh 94 | Mtb FBA inh conf inactive | GDH-TPI counter-2 inactive
COCCNC(=O)c1c(NC(=O)c2ccco2)n(Cc2ccccc2)c2nc3ccccc3nc12	Mtb FBA inh 74.8 | Mtb FBA inh conf 64.6 | GDH-TPI counter-2 64.8
OCCCCc1nccc2c1[nH]c1ccccc12	Mtb FBA inh 69.3 | Mtb FBA inh conf active | GDH-TPI counter-2 186.5
COc1ccc2oc(C(=O)OCC(=O)N3CCCC3=O)c(C)c2c1	Mtb FBA inh 45 | Mtb FBA inh conf 73 | GDH-TPI counter-2 36
O=[N+]([O-])c1ccc(N2CCCCCC2)c2nonc12	none
C[C@@H]1CCN(C2CC2)S(=O)(=O)c2c(cccc2N2CCC[C@@H]2CO)O1	none (no result: Mtb FBA inh, GDH-TPI counter-1, BJeLR viability, RecA intein inh)
O=C(Cc1ccccc1)NC1CCCCN(Cc2ccc(Cl)cc2)C1=O (stereo unspecified)	none (no result: Mtb FBA inh, GDH-TPI counter-1, BJeLR viability, RecA intein inh)
COCC(=O)Nc1nc2n(n1)C(c1ccccc1)CC(c1ccc(OC)cc1)N2 (stereo unspecified)	Mtb FBA inh 54 | Mtb FBA inh conf 50 | GDH-TPI counter-2 31
Cc1c(OCC(=O)N[C@@H](Cc2ccccc2)C(=O)O)ccc2c3c(c(=O)oc12)CCC3	none
Nc1c(C(=O)OCc2ccccc2)c2nc3ccccc3nc2n1Cc1cccs1	Mtb FBA inh 50.6 | Mtb FBA inh conf 168.5 | GDH-TPI counter-2 149.7
COc1ccc(/C=C/C(=O)c2ccc[nH]2)c(OC)c1OC	none
O=C(Nc1sc2c(c1-c1nc3ccccc3s1)CCNC2)C(F)(F)F	none (no result: Mtb FBA inh, GDH-TPI counter-1, BJeLR viability, RecA intein inh)
O=c1oc2ccccc2c2c1ccc1ccccc12	Mtb FBA inh 29 (no result: BJeLR viability, RecA intein inh) | Mtb FBA inh conf 51 | GDH-TPI counter-2 43
COc1ccc(-c2csc(N3CCC(c4ccccc4)C3)n2)cc1 (stereo unspecified)	Mtb FBA inh 44.8 | Mtb FBA inh conf 133.1 | GDH-TPI counter-2 91.0
COc1ccc(Oc2c(Cl)cnn(-c3ccc(C(C)C)c(C)c3)c2=O)cc1	none (no result: Mtb FBA inh, GDH-TPI counter-1, BJeLR viability, RecA intein inh)
O=C(COc1ccc2ccc(=O)oc2c1)NCCN1CCOCC1	Mtb FBA inh 27 (no result: BJeLR viability, RecA intein inh) | Mtb FBA inh conf 123 | GDH-TPI counter-2 95
CCN(Cc1ccccc1)S(=O)(=O)c1cc2[nH]c(=O)c(=O)[nH]c2cc1C	Mtb FBA inh 28.4 | Mtb FBA inh conf 155.4 | GDH-TPI counter-2 110.5
CCOC(=O)c1cc2cc(OC)ccc2[nH]1	Mtb FBA inh 41 | Mtb FBA inh conf 45 | GDH-TPI counter-2 42
CC(=O)NN1C(=O)c2ccccc2NC1c1cccnc1 (stereo unspecified)	Mtb FBA inh 30.2 | Mtb FBA inh conf 77.0 | GDH-TPI counter-2 72.2
C[C@@H]1ON(C)[C@H]2C[C@H]3c4[nH]c5c(-c6ccccc6F)cccc5c4CCN3C(=O)[C@@H]12	none (no result: Mtb FBA inh, GDH-TPI counter-1, BJeLR viability, RecA intein inh)
COC(=O)[C@]12C[C@H](CC(=O)NCc3cccs3)C(=O)N(Cc3ccco3)C1=C[C@H](C(C)(C)C)O[C@@H]2C	none (no result: Mtb FBA inh, GDH-TPI counter-1, BJeLR viability, RecA intein inh)
O=c1oc(C2(O)CCCCC2)cc2ccc(/C=C/c3ccc(F)cc3)cc12	Mtb FBA inh 32 (no result: BJeLR viability, RecA intein inh) | Mtb FBA inh conf 34 | GDH-TPI counter-2 24
CCCCCC[C@H](CN(CCCC)S(C)(=O)=O)c1ccccc1	none (no result: Mtb FBA inh, GDH-TPI counter-1, BJeLR viability, RecA intein inh)
Cc1cc(=O)n2c3ccccc3n(CC(O)CN3CCOCC3)c2c1C#N (stereo unspecified)	none
Cc1ccc(S(=O)(=O)N2CC3=C(c4ccccc4)CC4(C)C(=O)C(C)(C)CC4=C3C2)cc1 (stereo unspecified)	none (no result: Mtb FBA inh, GDH-TPI counter-1, BJeLR viability, RecA intein inh)
CC(C)C[C@@H]1COc2cccc(F)c2S(=O)(=O)N1C	none (no result: Mtb FBA inh, GDH-TPI counter-1, BJeLR viability, RecA intein inh)
